High-throughput results deposited in PubChem BioAssay by National Center for Advancing Translational Sciences (NCATS).
Pf growth 96h: P. falciparum growth inhibition at 96 hours | actives 6.9% (n = 320,000) | AID 504834 | Potency, µM (titrated, usually from 28.7 µM), without a hit: top-dose activity change, negative = inhibition, most hits filed as inhibitors | P. falciparum luciferase reporter growth, 96 h; note: potency is the fitted concentration of half-maximal effect; % is set by controls: 0 for no effect and ±100 for the full control effect
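Delayed-death screen, second-generation endpoint: infected erythrocytes, 2% hematocrit, 0.05% parasitemia final; 96 hours at 37 C, 5% CO2; luciferase detection reagent; luminescence decrease equals reduced growth.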
CHX counter: counter-screen for Shiga toxin inhibitors: cycloheximide protein synthesis inhibition; cell reporter, cycloheximide protein synthesis inhibition counterscreen; max response, %; actives 12% (n = 300,000); in the data active = max response mostly above about 13%, no sharp cut-off; inactive = mostly below about 14%; note: read at 38.3 µM for the half of the compounds with a filed dose; 0% is about no effect
SARS PLpro yeast: blocks SARS-CoV papain-like protease in a yeast assay. S. cerevisiae expressing SARS-CoV PLpro, growth rescue. Potency, µM (doses to about 32.9 µM), for inactives: at the highest dose activity, positive = growth rescue, hits mostly activators. actives 0.19% (n = 330,000); calls by dose curve; note: potency is the fitted concentration of half-maximal effect; 0% is about no effect; nearly all actives have a fitted effect of over 55% in size
AMA1 RON2 block: disrupts binding of P. falciparum AMA1 to RON2; AlphaScreen AMA1-biotinylated RON2 peptide binding; AID 720542; actives 0.2% (n = 360,000); Potency, µM (doses to about 58.2 µM), inactives show at the highest dose activity change, negative = inhibition, actives largely listed as inhibitors;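 note: potency is the fitted concentration of half-maximal effect; 0% = vehicle wells and -100% = peptide control; nearly all actives have a fitted effect of over 45% in size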
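AMA1 (3D7) with his tag at 25 nM final met compounds first, then biotinylated RON2 peptide at 25 nM; detection used donor plus acceptor beads, 10 µg/mL apiece, read by AlphaScreen after 30 min at room temperature.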
Shiga inhibitor: blocks Shiga toxin action in Vero cells | Vero cells, Shiga toxin protein synthesis inhibition reporter | inhibition, % at 38.7 µM | actives 9.2% (n = 290,000) | AID 2315; in the data active = inhibition mostly above about 28%, no sharp cut-off; inactive = mostly below about 43%; note: 0% is about no effect
Pf growth 48h: inhibits P. falciparum growth in the first generation, 48 h; P. falciparum luciferase growth in erythrocytes, 48 h; Potency, µM (top dose mostly 28.7 µM), inactives show at the top dose activity change, negative = inhibition, hits mostly inhibitors; actives 5.9% (n = 310,000); AID 504832; note: potency is the fitted concentration of half-maximal effect; % is set by controls: 0 for no effect and ±100 for the full control effect
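Here the parasites carry a stable luciferase gene and grow inside erythrocytes in Albumax-based RPMI medium with compound for one erythrocytic cycle. Activity is scored as loss of luminescent signal.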
* = called active by the depositor; i = inactive; ? = inconclusive; nt = not tested or not shown; ! = not confirmed by another sample; [ ] = dose if it differs, or a comment. Hits are enriched below; roughly 19% of the tested compounds scored in any of these assays. Unless noted, calls come from the whole dose curve; as a rule, active = well fitted curve in the direction sought with a large enough effect; inconclusive = small, poorly fitted or top-dose-only effect, or another doubt; inactive = no such curve, though single readings can be large; an effect the other way counts as inactive or inconclusive.

SMILES	Pf growth 96h	CHX counter	SARS PLpro yeast	AMA1 RON2 block	Shiga inhibitor	Pf growth 48h
O=C1NCCN(Cc2ccc(Cl)c(F)c2)C1CC(=O)N1CCCO1 (stereo not given)	?	13*	-1%	0%	38	-15%
Cc1ccccc1-c1nnc(SCC(=O)N2CCCC2)o1	-14%	44*	-2%	-8%	80*	55%
Cn1c(=O)oc2cc(S(=O)(=O)Nc3ccc4c(c3)OCO4)ccc21	nt	14*	2%	26%	25	?
COc1cccc(/C=C/C(=O)Nc2ccc(OC)nc2)c1	5%	30*	-48%	0%	88*	19%
CN1CCN(C(=O)/C=C\c2ccc(Cl)cc2)CC1	10%	-1	0%	-3%	2	42%
Cc1nnc(SCc2nnc(-c3cccs3)o2)n1Cc1ccccc1	?	4	4%	2%	-22	i
Cc1sc2ncnc(Sc3nnnn3-c3ccccc3)c2c1C	35%	-6	-6%	5%	-13	4.7µM*
O=C(CCl)c1ccc2c(c1)CCN2C(=O)C1CC1	10µM*	12	21%	nt	19	-15%
O=C(O)c1ccc(Nc2nc(-c3ccccc3)cs2)cc1	?	27*	1%	-4%	112*	453%
COCC1CCN(Cc2c(C(=O)N3CCOCC3)nc3c(C)cccn23)C1 (stereo not given)	nt	nt	nt	-5%	nt	nt
COc1cc(/C=C/C(=O)c2ccc(NS(=O)(=O)c3ccc(C)cc3)cc2)cc(OC)c1O	?	-6	-5%	6%[11.6 µM]	-15	12µM*
Cc1nc2nc(C)c(CCC(=O)Nc3ccc4c(c3)OCO4)c(C)n2n1	-15%	-2	-8%	-5%	29	-7%
NC(N)=NS(=O)(=O)c1ccc(NC(=S)NC(=O)Cc2ccc(Cl)cc2)cc1	-10%	-1	4%	3%	-1	11%
CC1(C)CC(=O)C(C=NCC2CCN(C(=O)Cc3ccccc3)CC2)=C(O)C1	-21%	-1	-1%	-2%	-10	-20%
Cc1ccc(CNC(=O)C2CCN(S(=O)(=O)c3c(C)noc3/C=C/N(C)C)CC2)cc1	19%	-1	-1%	-11%	-3	-16%
Cc1cc(CNC(=O)CC2C(=O)NCCN2CC(c2ccccc2)c2ccccc2)on1 (stereo not given)	15µM*	-2	1%	2%	14	1%
CCCCC(=O)N/N=C(C)/C=C/c1ccccc1F	7%	29*	-3%	9%	63*	36%
O=C(CSc1nnc(-c2ccc(F)cc2)c2ccccc12)Nc1ccccc1	-22%	22*	nt	12%	12	-20%
COc1ccc(-n2c(=O)c(CCC(=O)N3CCC(C)CC3)nc3ccccc32)cc1	?	nt	2%	2%	nt	9.3µM*
O=C(NCc1ccc(Cl)cc1)c1ccc(OCC2CCCO2)cc1 (stereo not given)	7%	-3	-7%	11%	14	9%
COc1ccc(C)cc1S(=O)(=O)N1CCN(C(=O)c2ncoc2-c2cccc(C)c2)CC1	0.93µM*	-6	4%	-6%	5	1%
COCC(C)n1c(C)cc(C(=O)CSc2nc(C)c(C)c(C)n2)c1C (stereo not given)	?	-1	0%	-7%	-4	?
Cc1cc(=O)n2cc(-c3ccccc3)nc2[nH]1	17%	22*	-1%	10%	0	19%
O=C1C=C(NCc2ccccc2)c2ccccc2C1=O	-5%	56*	-4%	-6%	81*	?
CCCC[C@H]1CCCO[C@@](C(=O)NCc2ccc(C)o2)(C(F)(F)F)C1	nt	-1	nt	nt	-4	nt
SMILES	Pf growth 96h	CHX counter	SARS PLpro yeast	AMA1 RON2 block	Shiga inhibitor	Pf growth 48h
O=C1NC[C@H](Cc2ccc(O)cc2)N(C[C@H]2CCCN2C[C@H](Cc2ccc(O)cc2)N2C[C@H](Cc3ccc(O)cc3)N(CCc3ccccc3)C(=O)C2=O)C1=O	nt	nt	nt	32µM*	nt	nt
CN(CC(=O)N1CCN(c2ncccn2)CC1)S(=O)(=O)c1ccc(Cl)cc1	2%	21*	1%	-11%	11	25%
COC(=O)c1ccc2nc(-c3ccc(C#N)cc3)c(Cc3cccc(F)c3)n2c1	nt	nt	nt	-4%	nt	nt
O=C(CCC(=O)NNC(=O)c1ccccc1[N+](=O)[O-])NCc1ccccc1	16%	-4	0%	-1%	-7	15%
Cc1ccc2cc(CCNC(=O)c3ccc(S(=O)(=O)N4CCOCC4)cc3)c(=O)[nH]c2c1C	12µM*	-2	-5%	-7%	-5	?
O=C(Nc1oc2ccccc2c(=O)c1-c1ccc(Cl)cc1)c1ccco1	9%	22*	nt	1%	13	11%
O=C1CNC(=O)/C1=C\N1CCN(C(c2ccccc2)c2ccccc2)CC1	3.3µM*	2	-2%	-2%	-8	-19%
COc1ccc(-n2cc(-c3ccccc3)[nH]c2=S)cc1	?	12	-12%	11%	13	28%
CC(C)CCC1(C)NC(=O)N(CC(=O)Nc2ccc3c(c2)OCCO3)C1=O (stereo not given)	nt	nt	7%	-4%	nt	nt
CSCCNC(=O)c1ccc(C(C)(C)C)cc1	5%	28*	-5%	2%	92*	84%
CCN(CC)CCOC(=O)c1ccc(N/C=C(/C#N)c2nc(-c3cc4ccccc4oc3=O)cs2)cc1	0.15µM*	1	-2%	-11%	-4	0.083µM*
O=C(/C=C/c1ccc(Br)cc1)N1CCN(Cc2ccccc2)CC1	nt	nt	nt	-5%	nt	nt
Cc1cccc(NC(=O)CSc2nccn2C)c1	nt	nt	nt	-1%	nt	nt
CCOC(=O)c1[nH]c2ccc(OC)cc2c1NC(=O)CCN1CCCC(C)C1 (stereo not given)	?	0	-1%	12%	-13	8%
Cc1csc(SCc2nnc(-c3ccc(Cl)cc3)o2)n1	41%	32*	-15%	-12%	91*	nt
COC(=O)c1ccccc1N1CCS(=O)(=O)CC1	15%	-2	-1%	5%	19	9%
O=C(/C=C/c1ccccc1)NCc1ccco1	-12%	30*	-1%	-13%	69*	51%
O=C(CSc1nc(-c2ccccc2)nc2ccc(F)cc12)Nc1cccc(C(=O)O)c1	63%	-1	-1%	-1%	2	113%
